A selection: hits, their analogues and other compounds. The true share with any hit is near 2.4%.
Arbovirus anti: antivirals against arbovirus infection, primary screen, cell-based, full library, 10K replicate subset; hit rate 0.37% among 200,000; inhibition, % at 10 µM; arbovirus infection cell-based antiviral screen; in the data active means inhibition above about 30%
p97 ATPase inh: inhibitors of human p97 ATPase, primary screen, biochemical | hit rate 0.42% among 220,000 | AID 1481, 2009 | recombinant p97 ATPase, Kinase-Glo ATP luminescence, 3 h | Transitional endoplasmic reticulum ATPase (Homo sapiens), P55072 | inhibition, % at 8 µM; in the data active means inhibition above about 15%
Hck Nef HTS: inhibitors of Nef-activated human Hck kinase, primary screen, biochemical, Z-Lyte FRET, 384-well, Hck-YEEI | Tyrosine-protein kinase HCK (Homo sapiens), P08631 | Recombinant Hck-YEEI plus Nef, Z-Lyte FRET kinase assay | inhibition, % at 20 µM | hit rate 0.68% among 220,000 | AID 463187, 2010;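 active means Hck-Nef kinase inhibition above about 50%, limit read from the data; inactive means inhibition below that limit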
Target sequence (P08631 whole entry, looked up): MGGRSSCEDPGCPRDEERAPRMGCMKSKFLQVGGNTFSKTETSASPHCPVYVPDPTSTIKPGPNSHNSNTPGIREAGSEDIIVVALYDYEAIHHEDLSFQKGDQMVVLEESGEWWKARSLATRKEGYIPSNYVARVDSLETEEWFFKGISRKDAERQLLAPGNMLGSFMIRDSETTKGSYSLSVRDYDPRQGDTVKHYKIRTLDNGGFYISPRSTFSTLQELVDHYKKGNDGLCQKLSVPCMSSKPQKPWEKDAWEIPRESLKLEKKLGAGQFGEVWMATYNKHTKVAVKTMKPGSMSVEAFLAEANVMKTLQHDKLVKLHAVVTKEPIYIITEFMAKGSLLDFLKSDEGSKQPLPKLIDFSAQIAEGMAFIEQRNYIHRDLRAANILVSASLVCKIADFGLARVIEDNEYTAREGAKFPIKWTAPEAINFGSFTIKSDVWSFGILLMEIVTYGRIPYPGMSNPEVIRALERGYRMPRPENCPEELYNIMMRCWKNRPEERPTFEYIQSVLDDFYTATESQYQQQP
EP2 antag: human EP2 receptor antagonists, primary screen, TR-FRET cAMP, C6 glioma cells; AID 1422, 2008; C6 glioma cells expressing human EP2; cells stimulated with saturating PGE2; hit rate 0.52% among 260,000; Prostaglandin E2 receptor EP2 subtype (Homo sapiens), P43116; inhibition, % at 25 µM;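 active means percent inhibition above 40 after rounding to a whole number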;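 further: rat C6 glioma host cells with rolipram phosphodiesterase inhibitor present; the protocol text gives 20 µM as final concentration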
EP2 modulator: EP2 receptor modulators, cAMP readout, primary screen, cell-based, HTRF cAMP, PGE2 stimulation. EP2-expressing cells, cAMP HTRF FRET, PGE2 co-stimulation. hit rate 0.83% among 260,000. induction, % at 25 µM;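 active means compounds whose cAMP rise, as percent of the full-agonist control response, exceeds 60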;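 further: rat C6 glioma line stably carrying human EP2 under a CMV promoter; the protocol text gives 20 µM as final concentration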
EP2 cAMP induct: cAMP induction in EP2, EP4, beta2-AR and parental cells, confirmation, counter-screen for EP2 modulator project, cell-based, five parallel assays, C6 glioma, HEK293 | cAMP HTRF induction; plus low (about EC15) PGE2 agonist | calls only at 20 µM (by protocol) | shares compounds with EP2 modulator | hit rate 47% among 1,300;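 active means cAMP induction above 50% in the main assay while under 30% in all four parallel counter assays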;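 further: rat C6 glioma cells stably expressing human EP2 receptor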
Each line names hits and unclear results; the compound was inactive in the other large screens (follow-up assays come after a bar, where shown); ! = not confirmed by another sample.

Cc1cc(C)c(S(=O)(=O)c2ccccc2)c(OC(=O)c2c(Cl)cc(Cl)cc2Cl)n1	EP2 modulator 75.7 | EP2 cAMP induct active
C[C@H](CCC(=O)O)[C@@H]1CC[C@@H]2[C@H]3CC[C@@H]4C[C@H](O)CC[C@@]4(C)[C@@H]3CC[C@]21C	none (no result: Arbovirus anti, p97 ATPase inh, Hck Nef HTS) | EP2 cAMP induct inactive
CCOC(=O)Cn1nnnc1CN(Cc1ccco1)Cc1cc2cc(C)ccc2[nH]c1=O	none (no result: Arbovirus anti, p97 ATPase inh, Hck Nef HTS)
CNc1oc(-c2ccccc2)nc1C#N	none
CCOc1ccc(S(=O)(=O)Nc2nc3ccccc3nc2N2CCN(C)CC2)cc1	none
Cc1ccc(C(=O)c2cnc3ccccc3c2-c2ccccc2)cc1	EP2 modulator 92.1 | EP2 cAMP induct active
Cc1nn(C)cc1C(=O)N1C[C@H](C(=O)O)[C@@H](c2ccc(F)cc2)C1	none (no result: Arbovirus anti, p97 ATPase inh, Hck Nef HTS, EP2 antag)
CN1CCN(C(=O)c2ccc3c(=O)n(-c4ccc(F)cc4)c(=S)[nH]c3c2)CC1	none
COc1ccccc1-c1nnc(SCC(=O)c2ccc(C3CCCCC3)cc2)n1Cc1ccco1	none | EP2 cAMP induct active
Cc1ccc(C(=O)Nc2ccccc2N2CCCCC2)cc1[N+](=O)[O-]	EP2 modulator 66 | EP2 cAMP induct active
O=C(CSc1nnc(-c2cc3ccccc3cc2O)n1Cc1ccco1)c1ccc(F)cc1	none | EP2 cAMP induct inactive
COC(=O)c1ccccc1Sc1snnc1C	none
Cc1cc(C(=O)CSc2nnc(-c3ccccc3)n2Cc2ccc3c(c2)OCO3)c(C)n1C	none
N#C/C(=C(/O)CSc1ccccn1)c1nc2ccccc2s1	none
Cc1cccc(OC(=O)c2sc(Cl)nc2C)c1	EP2 modulator 68 | EP2 cAMP induct inactive
O=C(O)CCCCCN1C(=O)/C(=C\c2cn(-c3ccccc3)nc2-c2cccs2)SC1=S	none (no result: Arbovirus anti)
COC(=O)c1cc2occc2n1Cc1cccc(C)c1	EP2 modulator 76 | EP2 cAMP induct active
COc1ccc(NC(=O)c2ncoc2-c2ccccc2C(F)(F)F)c(OC)n1	none (no result: Arbovirus anti, p97 ATPase inh, Hck Nef HTS)
Cc1ccc2oc(=O)n(Cc3ccccc3OC(C)C)c2c1	EP2 modulator 67.0 | EP2 cAMP induct active
c1ccc2c(c1)OCC(c1csc3ncnc(N4CCCCC4)c13)O2 (stereo unspecified)	EP2 modulator 84 | EP2 cAMP induct active
N#Cc1sc2nc(C3CC3)cc(-c3ccccc3)c2c1N	EP2 modulator 83 | EP2 cAMP induct active
CCc1ccc2[nH]c(=O)c(C(c3nnnn3C(C)(C)C)N3CCN(c4cccc(C)c4C)CC3)cc2c1 (stereo unspecified)	none (no result: Arbovirus anti, p97 ATPase inh, Hck Nef HTS)
COc1c(Br)cc2c(C)c(C(=O)O)oc2c1Br	none
O=S(=O)(c1ccc(F)c(Cl)c1)N1CCCC1	EP2 modulator 68.1 | EP2 cAMP induct inactive
COc1ccc2[nH]c(=O)c(CN(Cc3ccco3)C(=S)NCC3CCCO3)cc2c1 (stereo unspecified)	none (no result: Arbovirus anti, p97 ATPase inh, Hck Nef HTS)
CCOC(=O)c1c(N)sc(-c2ccccc2)c1C	EP2 modulator 73 | EP2 cAMP induct inactive
CC(C1CC2CCC1C2)N1CC(O)=C(c2nc3ccccc3[nH]2)C1=N (stereo unspecified)	none (no result: Arbovirus anti)
Cc1cc(C)cc(-n2cccc2/C=C2/C(=N)N3C(=NC2=O)SN=C3S(C)(=O)=O)c1	none
Cc1cc(NC(=O)c2ccccc2F)n(-c2nc3ccccc3[nH]2)n1	none
CC(=O)O[C@H]1CC[C@@]2(C)[C@@H](CC[C@H]3[C@H]2CC(=O)[C@]2(C)[C@@H]3C[C@H]3CC(C)=CC(=O)[C@@H]32)C1	EP2 antag 44.9, EP2 modulator 63.8 (no result: Arbovirus anti, p97 ATPase inh, Hck Nef HTS) | EP2 cAMP induct inactive
CCCCOc1ccccc1Cn1c(=O)oc2ccc(C)cc21	EP2 modulator 79.4 | EP2 cAMP induct active
COc1ccccc1C1(O)CCCN(CC(O)c2ccc(C)c(C)c2)C1 (stereo unspecified)	none (no result: Arbovirus anti, p97 ATPase inh, Hck Nef HTS)
O=C(O)CCN1C(=O)/C(=C/c2cn(-c3ccccc3)nc2-c2cccs2)SC1=S	EP2 modulator 71 | EP2 cAMP induct active

Screening data deposited in PubChem by several laboratories.
